Data: the supplement of paper PMC11732987, “Enantioselective OTUD7B fragment discovery through chemoproteomics screening and high-throughput optimisation” (Communications Chemistry, 2025)

Key:
Assay in all cases: log2 ratio of Biotin-Ahx-Ub-VS probe labelling (fragment/DMSO); higher = less target engagement (more negative = stronger competition), active = hit call of the paper (q ≤ 0.05, log2 ratio ≤ -1)
Conditions in all cases: compound concentration: 200 uM; treatment time: 3 h
[1] = molecular target: T1, USP42 (UniProt Q9H9J4)
T1 sequence (whole entry): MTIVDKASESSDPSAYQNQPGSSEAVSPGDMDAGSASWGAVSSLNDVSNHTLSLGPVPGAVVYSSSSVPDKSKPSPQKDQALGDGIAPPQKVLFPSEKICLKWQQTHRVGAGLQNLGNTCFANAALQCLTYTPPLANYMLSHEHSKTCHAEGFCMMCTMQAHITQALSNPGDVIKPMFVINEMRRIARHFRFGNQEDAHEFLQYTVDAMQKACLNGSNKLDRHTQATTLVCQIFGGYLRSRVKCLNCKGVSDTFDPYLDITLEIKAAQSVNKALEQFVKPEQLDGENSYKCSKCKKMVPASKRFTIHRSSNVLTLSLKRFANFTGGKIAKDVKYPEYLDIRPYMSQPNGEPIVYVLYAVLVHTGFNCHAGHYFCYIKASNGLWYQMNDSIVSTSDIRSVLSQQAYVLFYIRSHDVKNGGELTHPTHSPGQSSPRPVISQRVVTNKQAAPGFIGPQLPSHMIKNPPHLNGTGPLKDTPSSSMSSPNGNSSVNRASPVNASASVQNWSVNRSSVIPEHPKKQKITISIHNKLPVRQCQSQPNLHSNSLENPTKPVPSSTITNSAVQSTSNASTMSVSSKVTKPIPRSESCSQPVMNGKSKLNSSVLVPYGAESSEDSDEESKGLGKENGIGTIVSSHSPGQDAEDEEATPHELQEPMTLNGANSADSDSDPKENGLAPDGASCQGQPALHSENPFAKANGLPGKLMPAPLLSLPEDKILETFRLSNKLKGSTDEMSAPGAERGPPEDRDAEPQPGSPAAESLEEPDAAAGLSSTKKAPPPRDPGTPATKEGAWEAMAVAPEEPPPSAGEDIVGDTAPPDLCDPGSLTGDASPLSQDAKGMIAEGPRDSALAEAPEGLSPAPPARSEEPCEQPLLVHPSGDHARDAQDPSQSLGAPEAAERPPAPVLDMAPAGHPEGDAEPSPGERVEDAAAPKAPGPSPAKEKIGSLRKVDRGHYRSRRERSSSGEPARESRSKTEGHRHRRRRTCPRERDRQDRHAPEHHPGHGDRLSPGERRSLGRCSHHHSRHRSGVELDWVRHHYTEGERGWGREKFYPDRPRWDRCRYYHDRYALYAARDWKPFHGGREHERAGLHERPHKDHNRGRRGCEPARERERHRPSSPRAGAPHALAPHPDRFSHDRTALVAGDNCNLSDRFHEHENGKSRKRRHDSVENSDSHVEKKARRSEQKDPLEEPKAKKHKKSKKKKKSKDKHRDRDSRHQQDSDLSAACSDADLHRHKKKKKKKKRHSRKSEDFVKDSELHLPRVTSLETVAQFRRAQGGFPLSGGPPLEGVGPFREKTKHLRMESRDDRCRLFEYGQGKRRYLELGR
Method in brief: (§1)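 HEK293T lysate (495 µg per sample, in Tris/CHAPS/IGEPAL buffer with protease inhibitors) was exposed in triplicate for 3 h to fragment at 200 µM or to vehicle, then to Biotin-Ahx-Ub-VS at 0.5 µM final for 1 h. Labelled DUBs were enriched on NeutrAvidin, digested with LysC and trypsin, and analysed by diaPASEF LC-MS/MS. Spectronaut label-free quantities were normalised to the global median, and values are average log2 ratios of fragment over vehicle from an unpaired t-test. Only proteins with ≥2 unique peptides were used.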

[2] = molecular target: USP46 (UniProt P62068)
Method in brief: as §1

[3] = molecular target: T2, USP47 (UniProt Q96K76)
T2 sequence (whole entry): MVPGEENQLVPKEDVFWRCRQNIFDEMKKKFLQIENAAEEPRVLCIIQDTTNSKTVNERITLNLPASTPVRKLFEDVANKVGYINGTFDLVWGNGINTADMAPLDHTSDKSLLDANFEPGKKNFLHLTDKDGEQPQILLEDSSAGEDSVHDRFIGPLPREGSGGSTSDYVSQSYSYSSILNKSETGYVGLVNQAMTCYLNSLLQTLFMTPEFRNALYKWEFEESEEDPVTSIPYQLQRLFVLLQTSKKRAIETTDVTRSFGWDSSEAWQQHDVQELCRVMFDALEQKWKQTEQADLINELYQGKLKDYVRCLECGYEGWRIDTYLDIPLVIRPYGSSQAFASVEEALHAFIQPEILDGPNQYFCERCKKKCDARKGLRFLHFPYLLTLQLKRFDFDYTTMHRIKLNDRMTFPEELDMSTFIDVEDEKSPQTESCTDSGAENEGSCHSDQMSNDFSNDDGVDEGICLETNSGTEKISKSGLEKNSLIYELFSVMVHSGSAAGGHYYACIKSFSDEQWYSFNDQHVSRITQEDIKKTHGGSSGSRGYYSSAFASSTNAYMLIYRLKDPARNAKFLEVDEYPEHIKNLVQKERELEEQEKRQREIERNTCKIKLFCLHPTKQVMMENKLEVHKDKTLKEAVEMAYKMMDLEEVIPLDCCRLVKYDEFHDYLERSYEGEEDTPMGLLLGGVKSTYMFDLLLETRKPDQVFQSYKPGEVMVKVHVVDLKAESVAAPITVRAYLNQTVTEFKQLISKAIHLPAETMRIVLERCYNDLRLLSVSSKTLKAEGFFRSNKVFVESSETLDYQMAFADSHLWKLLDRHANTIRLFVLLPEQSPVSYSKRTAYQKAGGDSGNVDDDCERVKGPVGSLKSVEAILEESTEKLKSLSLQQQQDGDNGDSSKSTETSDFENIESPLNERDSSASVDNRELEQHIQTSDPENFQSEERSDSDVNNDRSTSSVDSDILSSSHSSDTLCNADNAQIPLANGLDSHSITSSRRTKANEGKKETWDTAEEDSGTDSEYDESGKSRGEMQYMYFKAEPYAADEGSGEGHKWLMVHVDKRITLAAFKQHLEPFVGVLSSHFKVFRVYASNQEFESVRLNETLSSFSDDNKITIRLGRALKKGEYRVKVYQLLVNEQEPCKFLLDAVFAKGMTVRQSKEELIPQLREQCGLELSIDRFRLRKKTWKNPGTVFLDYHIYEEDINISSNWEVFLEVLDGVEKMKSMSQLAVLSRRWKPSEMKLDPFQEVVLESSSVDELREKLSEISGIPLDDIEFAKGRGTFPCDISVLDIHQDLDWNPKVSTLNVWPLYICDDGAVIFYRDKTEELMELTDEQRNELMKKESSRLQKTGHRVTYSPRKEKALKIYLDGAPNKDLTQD
Method in brief: as §1

[4] = molecular target: T3, USP48 (UniProt Q86UV5)
T3 sequence (whole entry): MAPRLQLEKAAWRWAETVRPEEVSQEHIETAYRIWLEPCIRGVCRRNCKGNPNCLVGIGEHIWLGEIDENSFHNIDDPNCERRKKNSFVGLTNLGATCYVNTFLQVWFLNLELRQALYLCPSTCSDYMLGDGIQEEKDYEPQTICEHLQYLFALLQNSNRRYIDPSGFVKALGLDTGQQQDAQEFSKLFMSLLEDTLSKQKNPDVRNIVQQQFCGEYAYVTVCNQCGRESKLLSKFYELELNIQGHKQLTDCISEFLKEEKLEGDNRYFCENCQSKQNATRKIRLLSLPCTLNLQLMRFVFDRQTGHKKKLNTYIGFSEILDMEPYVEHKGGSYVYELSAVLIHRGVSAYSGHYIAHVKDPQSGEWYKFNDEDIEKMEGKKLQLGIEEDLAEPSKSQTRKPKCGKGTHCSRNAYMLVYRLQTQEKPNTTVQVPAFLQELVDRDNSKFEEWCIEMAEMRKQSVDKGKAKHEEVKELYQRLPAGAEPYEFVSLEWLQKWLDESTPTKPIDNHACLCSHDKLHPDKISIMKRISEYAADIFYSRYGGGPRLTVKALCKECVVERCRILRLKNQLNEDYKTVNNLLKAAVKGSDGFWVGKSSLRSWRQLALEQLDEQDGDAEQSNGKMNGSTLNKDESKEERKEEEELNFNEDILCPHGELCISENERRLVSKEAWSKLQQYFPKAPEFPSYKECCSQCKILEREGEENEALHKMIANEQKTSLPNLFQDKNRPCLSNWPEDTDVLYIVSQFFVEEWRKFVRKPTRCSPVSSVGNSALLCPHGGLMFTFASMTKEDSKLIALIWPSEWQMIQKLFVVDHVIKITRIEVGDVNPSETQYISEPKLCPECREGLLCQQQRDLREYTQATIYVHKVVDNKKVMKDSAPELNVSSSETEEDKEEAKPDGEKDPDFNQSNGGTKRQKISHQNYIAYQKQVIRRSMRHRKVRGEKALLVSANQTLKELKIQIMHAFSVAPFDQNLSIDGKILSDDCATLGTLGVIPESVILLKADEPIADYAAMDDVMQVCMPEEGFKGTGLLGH
Method in brief: as §1

[5] = molecular target: T4, USP5 (UniProt P45974)
T4 sequence (whole entry): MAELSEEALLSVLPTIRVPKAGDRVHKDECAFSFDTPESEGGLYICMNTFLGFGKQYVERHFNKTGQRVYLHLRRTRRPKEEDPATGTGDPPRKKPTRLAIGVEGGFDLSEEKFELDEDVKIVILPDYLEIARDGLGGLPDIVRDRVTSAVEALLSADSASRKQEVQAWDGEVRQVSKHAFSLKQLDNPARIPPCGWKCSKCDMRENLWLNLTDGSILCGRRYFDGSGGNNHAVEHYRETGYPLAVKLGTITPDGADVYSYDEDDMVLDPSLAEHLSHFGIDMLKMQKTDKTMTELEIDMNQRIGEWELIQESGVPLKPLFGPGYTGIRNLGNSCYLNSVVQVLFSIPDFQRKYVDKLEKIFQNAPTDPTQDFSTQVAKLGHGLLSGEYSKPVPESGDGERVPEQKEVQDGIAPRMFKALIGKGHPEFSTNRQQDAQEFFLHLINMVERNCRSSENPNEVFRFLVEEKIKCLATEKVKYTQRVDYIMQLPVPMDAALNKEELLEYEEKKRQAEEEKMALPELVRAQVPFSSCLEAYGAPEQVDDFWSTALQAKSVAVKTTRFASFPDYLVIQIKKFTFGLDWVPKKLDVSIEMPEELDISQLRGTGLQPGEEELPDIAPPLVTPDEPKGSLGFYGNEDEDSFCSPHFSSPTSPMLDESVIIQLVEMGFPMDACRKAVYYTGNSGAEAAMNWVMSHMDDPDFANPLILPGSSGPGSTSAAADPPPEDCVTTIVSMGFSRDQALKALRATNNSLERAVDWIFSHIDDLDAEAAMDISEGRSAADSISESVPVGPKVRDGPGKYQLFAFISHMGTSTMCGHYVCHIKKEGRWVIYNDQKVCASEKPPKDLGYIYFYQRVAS
Method in brief: as §1

[6] = molecular target: USP54 (UniProt Q70EL1)
Method in brief: as §1

[7] = molecular target: USP7 (UniProt Q93009)
Method in brief: as §1

[8] = molecular target: T5, USP8 (UniProt P40818)
T5 sequence (whole entry): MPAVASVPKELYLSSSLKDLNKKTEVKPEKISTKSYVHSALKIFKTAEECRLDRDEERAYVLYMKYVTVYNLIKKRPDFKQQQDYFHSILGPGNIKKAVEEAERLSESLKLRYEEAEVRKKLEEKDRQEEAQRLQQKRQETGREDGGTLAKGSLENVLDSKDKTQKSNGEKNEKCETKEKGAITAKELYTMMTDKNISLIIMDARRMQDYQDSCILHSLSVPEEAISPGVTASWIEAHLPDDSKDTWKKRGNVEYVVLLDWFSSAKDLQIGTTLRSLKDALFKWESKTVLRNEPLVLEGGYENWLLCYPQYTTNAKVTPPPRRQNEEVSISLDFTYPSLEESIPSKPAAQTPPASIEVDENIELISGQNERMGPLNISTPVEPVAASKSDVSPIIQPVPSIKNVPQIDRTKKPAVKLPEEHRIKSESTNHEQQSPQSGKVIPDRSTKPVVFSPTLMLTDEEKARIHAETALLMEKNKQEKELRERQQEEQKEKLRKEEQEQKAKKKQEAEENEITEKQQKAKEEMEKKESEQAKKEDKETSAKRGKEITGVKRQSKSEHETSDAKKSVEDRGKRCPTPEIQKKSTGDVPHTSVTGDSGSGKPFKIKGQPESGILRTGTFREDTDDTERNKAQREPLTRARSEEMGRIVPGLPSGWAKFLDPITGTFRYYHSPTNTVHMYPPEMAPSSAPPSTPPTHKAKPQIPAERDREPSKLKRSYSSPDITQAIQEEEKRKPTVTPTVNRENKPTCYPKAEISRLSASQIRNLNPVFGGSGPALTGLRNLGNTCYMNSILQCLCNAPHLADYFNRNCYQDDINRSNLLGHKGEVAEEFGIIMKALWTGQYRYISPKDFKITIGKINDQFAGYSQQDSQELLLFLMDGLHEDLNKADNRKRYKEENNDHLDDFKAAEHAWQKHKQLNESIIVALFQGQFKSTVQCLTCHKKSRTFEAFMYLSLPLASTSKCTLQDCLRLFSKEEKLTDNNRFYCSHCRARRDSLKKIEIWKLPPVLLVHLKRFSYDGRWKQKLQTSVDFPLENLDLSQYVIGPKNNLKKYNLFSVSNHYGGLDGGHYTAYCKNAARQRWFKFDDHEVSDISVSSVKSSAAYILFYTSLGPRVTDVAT
Method in brief: as §1

[9] = molecular target: USP9X (UniProt Q93008)
Method in brief: as §1

[10] = molecular target: UniProt O00487
Method in brief: as §1

Measured: log2 ratio of Biotin-Ahx-Ub-VS probe labelling

USP9X, sequence (Q93008 whole entry): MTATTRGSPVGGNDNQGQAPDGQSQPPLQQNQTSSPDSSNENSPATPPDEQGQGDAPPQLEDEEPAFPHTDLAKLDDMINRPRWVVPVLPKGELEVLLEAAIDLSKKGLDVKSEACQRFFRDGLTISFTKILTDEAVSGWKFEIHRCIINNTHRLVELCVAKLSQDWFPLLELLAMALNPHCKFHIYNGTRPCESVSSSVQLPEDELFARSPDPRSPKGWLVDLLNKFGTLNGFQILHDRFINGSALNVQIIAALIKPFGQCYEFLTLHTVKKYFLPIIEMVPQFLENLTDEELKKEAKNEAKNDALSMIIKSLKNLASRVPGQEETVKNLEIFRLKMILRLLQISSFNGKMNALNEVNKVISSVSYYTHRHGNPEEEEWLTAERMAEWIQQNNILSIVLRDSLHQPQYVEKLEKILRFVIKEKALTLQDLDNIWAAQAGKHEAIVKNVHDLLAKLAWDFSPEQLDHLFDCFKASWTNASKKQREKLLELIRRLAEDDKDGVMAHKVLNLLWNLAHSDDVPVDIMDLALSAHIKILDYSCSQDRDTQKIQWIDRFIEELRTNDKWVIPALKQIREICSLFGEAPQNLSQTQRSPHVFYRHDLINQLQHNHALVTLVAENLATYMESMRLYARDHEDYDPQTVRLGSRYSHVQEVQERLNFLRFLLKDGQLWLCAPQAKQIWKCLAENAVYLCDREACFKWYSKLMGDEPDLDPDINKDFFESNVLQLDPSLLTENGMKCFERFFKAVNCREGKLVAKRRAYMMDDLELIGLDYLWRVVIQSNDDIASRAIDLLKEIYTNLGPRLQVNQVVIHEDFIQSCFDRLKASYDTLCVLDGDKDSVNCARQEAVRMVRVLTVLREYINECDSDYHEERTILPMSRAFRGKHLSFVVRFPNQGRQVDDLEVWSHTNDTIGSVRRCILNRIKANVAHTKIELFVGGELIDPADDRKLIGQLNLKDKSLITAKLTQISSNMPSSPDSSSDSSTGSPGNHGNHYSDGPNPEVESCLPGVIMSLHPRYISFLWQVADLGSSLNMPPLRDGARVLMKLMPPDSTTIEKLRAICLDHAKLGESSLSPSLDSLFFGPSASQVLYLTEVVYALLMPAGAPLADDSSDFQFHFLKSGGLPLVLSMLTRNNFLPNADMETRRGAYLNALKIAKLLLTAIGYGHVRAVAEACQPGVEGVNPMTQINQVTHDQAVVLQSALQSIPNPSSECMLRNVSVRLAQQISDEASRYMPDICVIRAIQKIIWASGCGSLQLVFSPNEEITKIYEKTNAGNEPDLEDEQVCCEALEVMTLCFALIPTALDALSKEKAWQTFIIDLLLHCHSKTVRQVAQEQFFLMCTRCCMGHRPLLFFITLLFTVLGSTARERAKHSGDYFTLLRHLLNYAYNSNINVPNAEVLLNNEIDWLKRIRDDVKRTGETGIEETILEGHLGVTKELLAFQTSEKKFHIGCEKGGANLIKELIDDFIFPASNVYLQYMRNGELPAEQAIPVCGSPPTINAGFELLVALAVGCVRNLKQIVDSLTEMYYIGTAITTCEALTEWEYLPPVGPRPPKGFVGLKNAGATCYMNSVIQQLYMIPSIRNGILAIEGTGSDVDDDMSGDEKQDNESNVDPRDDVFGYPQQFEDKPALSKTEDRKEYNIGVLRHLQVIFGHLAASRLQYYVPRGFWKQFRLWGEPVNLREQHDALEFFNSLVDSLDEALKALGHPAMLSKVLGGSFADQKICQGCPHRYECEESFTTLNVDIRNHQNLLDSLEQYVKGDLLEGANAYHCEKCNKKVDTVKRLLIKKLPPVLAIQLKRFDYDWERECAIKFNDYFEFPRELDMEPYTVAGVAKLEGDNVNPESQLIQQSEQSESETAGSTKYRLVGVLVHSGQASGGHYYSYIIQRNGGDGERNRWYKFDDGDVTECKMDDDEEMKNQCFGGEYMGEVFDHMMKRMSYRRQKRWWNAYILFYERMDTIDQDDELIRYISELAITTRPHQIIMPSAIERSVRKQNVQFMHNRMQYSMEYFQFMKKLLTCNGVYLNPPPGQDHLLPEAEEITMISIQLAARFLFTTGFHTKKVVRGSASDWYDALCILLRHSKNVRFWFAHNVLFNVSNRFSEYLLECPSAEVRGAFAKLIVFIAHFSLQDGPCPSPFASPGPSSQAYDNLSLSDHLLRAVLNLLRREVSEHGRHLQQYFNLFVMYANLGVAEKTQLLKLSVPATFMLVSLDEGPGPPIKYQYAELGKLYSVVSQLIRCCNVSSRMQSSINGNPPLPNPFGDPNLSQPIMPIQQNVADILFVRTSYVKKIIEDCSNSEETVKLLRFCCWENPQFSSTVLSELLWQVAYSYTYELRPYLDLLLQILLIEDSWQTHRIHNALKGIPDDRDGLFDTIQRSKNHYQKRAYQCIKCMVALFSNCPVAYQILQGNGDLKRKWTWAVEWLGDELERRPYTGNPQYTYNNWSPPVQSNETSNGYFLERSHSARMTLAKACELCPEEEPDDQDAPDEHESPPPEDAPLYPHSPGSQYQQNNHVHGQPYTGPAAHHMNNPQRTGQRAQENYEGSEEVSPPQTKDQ
USP54, sequence (Q70EL1 whole entry): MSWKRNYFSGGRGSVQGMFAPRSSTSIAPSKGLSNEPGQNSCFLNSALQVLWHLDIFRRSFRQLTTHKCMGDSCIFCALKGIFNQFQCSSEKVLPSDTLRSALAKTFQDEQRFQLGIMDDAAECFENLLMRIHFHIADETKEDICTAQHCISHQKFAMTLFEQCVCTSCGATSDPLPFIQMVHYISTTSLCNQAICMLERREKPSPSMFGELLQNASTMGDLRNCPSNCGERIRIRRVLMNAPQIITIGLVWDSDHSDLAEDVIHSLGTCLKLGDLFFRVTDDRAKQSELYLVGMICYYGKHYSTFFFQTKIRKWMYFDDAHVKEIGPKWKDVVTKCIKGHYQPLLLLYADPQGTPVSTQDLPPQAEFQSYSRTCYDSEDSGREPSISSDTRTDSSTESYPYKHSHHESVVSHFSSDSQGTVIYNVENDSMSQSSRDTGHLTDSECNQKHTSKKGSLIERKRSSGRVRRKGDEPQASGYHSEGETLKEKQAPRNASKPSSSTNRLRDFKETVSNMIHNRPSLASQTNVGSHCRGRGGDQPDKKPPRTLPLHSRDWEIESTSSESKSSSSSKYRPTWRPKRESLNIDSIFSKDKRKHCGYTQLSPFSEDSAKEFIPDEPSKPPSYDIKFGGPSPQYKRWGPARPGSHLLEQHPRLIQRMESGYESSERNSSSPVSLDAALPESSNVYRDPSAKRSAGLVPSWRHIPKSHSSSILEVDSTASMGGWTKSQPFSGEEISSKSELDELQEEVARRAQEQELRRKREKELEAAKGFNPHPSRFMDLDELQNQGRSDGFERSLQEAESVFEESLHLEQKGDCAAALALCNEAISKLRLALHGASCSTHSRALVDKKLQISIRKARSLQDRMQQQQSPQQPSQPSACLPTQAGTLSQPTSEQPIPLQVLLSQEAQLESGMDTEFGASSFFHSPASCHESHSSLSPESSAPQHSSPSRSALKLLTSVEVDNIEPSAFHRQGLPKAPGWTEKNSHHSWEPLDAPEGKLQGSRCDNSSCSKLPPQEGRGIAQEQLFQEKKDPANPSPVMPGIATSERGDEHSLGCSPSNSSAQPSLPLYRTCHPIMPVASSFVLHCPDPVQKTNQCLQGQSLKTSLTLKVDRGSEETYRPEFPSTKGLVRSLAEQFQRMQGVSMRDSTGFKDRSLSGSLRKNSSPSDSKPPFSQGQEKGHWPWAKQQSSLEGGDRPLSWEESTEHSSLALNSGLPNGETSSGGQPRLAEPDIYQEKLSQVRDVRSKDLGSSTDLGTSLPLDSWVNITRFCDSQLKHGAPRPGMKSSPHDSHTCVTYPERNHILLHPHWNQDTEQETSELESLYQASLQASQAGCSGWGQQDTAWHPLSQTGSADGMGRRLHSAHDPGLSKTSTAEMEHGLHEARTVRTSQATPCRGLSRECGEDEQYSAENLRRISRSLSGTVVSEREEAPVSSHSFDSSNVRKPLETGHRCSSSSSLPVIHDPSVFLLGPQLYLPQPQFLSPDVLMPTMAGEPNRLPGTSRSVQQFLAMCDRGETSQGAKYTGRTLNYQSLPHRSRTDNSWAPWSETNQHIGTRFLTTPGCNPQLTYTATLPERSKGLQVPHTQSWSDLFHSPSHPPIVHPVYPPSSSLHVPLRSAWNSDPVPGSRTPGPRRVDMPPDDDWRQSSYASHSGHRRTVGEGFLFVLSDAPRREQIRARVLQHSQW
UniProt O00487, sequence (O00487 whole entry): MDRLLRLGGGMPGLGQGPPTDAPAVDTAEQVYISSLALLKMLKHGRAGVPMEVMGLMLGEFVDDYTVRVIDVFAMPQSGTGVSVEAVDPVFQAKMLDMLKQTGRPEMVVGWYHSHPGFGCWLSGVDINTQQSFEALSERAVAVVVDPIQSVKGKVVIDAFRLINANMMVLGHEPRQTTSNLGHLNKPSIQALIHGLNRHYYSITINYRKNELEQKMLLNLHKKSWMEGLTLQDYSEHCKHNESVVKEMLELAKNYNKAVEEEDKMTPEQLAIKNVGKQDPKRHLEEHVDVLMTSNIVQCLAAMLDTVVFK
USP46, sequence (P62068 whole entry): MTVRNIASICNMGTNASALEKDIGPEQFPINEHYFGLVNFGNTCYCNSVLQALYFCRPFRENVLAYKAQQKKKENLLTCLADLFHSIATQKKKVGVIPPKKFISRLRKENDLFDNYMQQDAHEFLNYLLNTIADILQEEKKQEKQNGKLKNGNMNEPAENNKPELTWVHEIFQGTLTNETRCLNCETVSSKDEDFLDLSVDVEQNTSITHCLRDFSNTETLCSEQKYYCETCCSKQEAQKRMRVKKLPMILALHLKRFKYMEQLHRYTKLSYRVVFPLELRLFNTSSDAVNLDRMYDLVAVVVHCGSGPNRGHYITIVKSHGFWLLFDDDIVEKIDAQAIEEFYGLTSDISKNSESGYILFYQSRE

N#Cc1ccc(CNC(=O)CCl)cc1
inactive: [1] 0.0438 | [2] 0.111 | [3] 0.323 | [4] -0.167 | [5] 0.0355 | [6] 0.446 | [7] -0.073 | [8] -0.338 | [9] -0.0142 | [10] -0.00705

O=C(CCl)N1CCC(OCc2ccccc2F)CC1
inactive: [1] 0.919 | [2] 0.155 | [3] -0.138 | [4] -0.151 | [5] 0.445 | [6] -0.235 | [7] -0.391 | [8] 0.124 | [9] -0.0279 | [10] 0.075

Cl.Cn1nc2c(c1CNC(=O)CCl)CCCC2
inactive: [1] -0.241 | [2] 0.117 | [3] 0.0138 | [4] -0.0889 | [5] 0.0696 | [6] 0.268 | [7] -0.055 | [8] -0.598 | [9] -0.188 | [10] 0.0603

O=C(CCl)Nc1ccc(Cl)c(F)c1
inactive: [1] -0.0407 | [2] -0.231 | [3] -0.798 | [4] -0.731 | [5] -0.223 | [6] -0.268 | [7] -0.646 | [8] -0.207 | [9] -0.282 | [10] -0.0232
